An excerpt weighted towards active compounds, which were near 1.5% of everything screened.
Smad3 FoxH1 inh: inhibitors of human Smad3 transcription factor binding; inhibition, % at 25 µM; TR-FRET Smad3/Dy647-FoxH1 peptide binding, europium anti-His; P84022; AID 630; 88,000 tested, 0.29% active;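 active = compounds that reduce the energy-transfer binding signal between the protein and its labelled peptide by more than half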;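 note: 0% = Smad3 plus labelled peptide maximal FRET and 100% = peptide-only background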
Plk1 PBD FP: blocks phosphopeptide binding to human Plk1 polo box domain | P53350 | Plk1 PBD phosphopeptide binding, fluorescence polarization | inhibition, %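 (tested at about 20 µM)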 | 97,000 tested, 0.13% active | AID 693; in the data active = inhibition above about 34%, passing the limit was not always enough
Target sequence (P53350 whole entry, looked up, the tested form may be a part): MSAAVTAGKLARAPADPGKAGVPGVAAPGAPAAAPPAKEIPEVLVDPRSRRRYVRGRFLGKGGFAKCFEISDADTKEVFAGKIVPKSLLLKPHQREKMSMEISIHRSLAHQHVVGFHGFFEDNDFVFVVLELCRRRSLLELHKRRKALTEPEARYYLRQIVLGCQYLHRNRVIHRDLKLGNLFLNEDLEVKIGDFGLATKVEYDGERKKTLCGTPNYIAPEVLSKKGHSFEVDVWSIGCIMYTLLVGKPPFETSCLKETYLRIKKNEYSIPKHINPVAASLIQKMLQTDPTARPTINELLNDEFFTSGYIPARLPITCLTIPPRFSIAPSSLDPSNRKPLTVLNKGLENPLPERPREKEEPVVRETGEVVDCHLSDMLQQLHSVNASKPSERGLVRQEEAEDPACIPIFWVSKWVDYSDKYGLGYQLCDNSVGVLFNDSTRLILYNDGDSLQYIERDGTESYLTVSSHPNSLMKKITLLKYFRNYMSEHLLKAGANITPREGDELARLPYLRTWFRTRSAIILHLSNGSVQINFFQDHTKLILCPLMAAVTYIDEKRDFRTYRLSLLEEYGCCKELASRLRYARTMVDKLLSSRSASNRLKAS
FAK inh: FAK (human) kinase inhibition; biochemical FAK kinase activity assay; inhibition, %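 (tested at 7 µM)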; Q05397; 97,000 tested, 0.84% active; in the data active = inhibition above about 19%;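 note: 0% = DMSO and 100% = reference compound high control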
EphB4 antag: blocks human EphB4 binding to ephrin-B2; P54760; EphB4 LBD / TNYL-RAW-Alexa532 peptide, fluorescence polarization; inhibition, % at 7 µM; 97,000 tested, 0.15% active;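 active = inhibition above the screen-wide mean inhibition plus 3 SD, cut at about 15% in these data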;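 note: 0% = DMSO wells and 100% = excess unlabeled TNYL-RAW peptide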
PLK1 kinase inh: inhibitors of human PLK1 kinase. recombinant PLK1 kinase, TR-FRET peptide phosphorylation. inhibition, % at 10 µM. 97,000 tested, 0.53% active. P53350. AID 619;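 active = inhibition of 50% or more in the single-concentration screen; inactive = inhibition below 50%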;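 note: 0% = DMSO max control and 100% = H-89 dihydrochloride min control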
PLK1 inh conf: PLK1 (human) kinase inhibition, confirmed; inhibition, % at 10 µM; AID 744; 210 tested, 20% active; recombinant PLK1 kinase, TR-FRET peptide phosphorylation; shares compounds with PLK1 kinase inh;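 active = inhibition at or above 50% in each of two repeat confirmation tests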;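 note: 0% = DMSO max control and 100% = H-89 kinase-blocked min control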
TR-FRET interf: interferes with the Plk1 assay readout, not true inhibition; shares compounds with PLK1 kinase inh; 210 tested, under 10 active; Plk1 TR-FRET assay interference, compound added post-reaction; inhibition (interference), % at 10 µM; AID 756;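 active = both duplicate runs show 50% or greater inhibition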;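 note: 0% = DMSO max control and 100% = H-89 min control inhibited reaction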
Numbers without * were called inactive; x = not tested or not shown.

SMILES | Smad3 FoxH1 inh | Plk1 PBD FP | FAK inh | EphB4 antag | PLK1 kinase inh | PLK1 inh conf | TR-FRET interf
c1ccc(-c2oc3ncnc(NCCCN4CCOCC4)c3c2-c2ccccc2)cc1 | 9.7 | -35.5 | 17.0 | -4.5 | -3.3 | x | x
C/C(N)=C(/C#N)C(=O)COC(=O)COc1ccc(Cl)cc1 | 2.4 | -15.4 | 3.2 | 9.6 | -3.8 | x | x
COc1cc(NC(=O)C2CCN(S(=O)(=O)c3cnc[nH]3)CC2)cc(OC)c1OC | 0.1 | -3.9 | 1.4 | 3.5 | -4.6 | x | x
CCOc1ccc(C2c3c(oc4ccccc4c3=O)C(=O)N2CCCN2CCOCC2)cc1OCC (centres undefined) | -11.1 | 5.2 | -0.8 | 0.3 | 74.0* | -3.4 | -54.2
Cc1nn2c(=O)cc(CSc3nc4ccccc4[nH]3)nc2s1 | 5.6 | -20.3 | -1.1 | -7.5 | 74.0* | -13.1 | -59.7
NC1=CC(=O)c2cccc3cccc1c23 | 15.9 | 17.3 | 16.2 | 13.2 | 78.0* | 20.7 | -16.8
Nc1ncnc(Nc2ccccc2C(F)(F)F)n1 | -1.0 | -6.2 | 0.3 | 6.1 | 71.8* | 69.8* | -43.5
CCOc1cc(-c2nc(-c3cc(OC)c(OC)c(OC)c3)no2)cc(OCC)c1OCC | 9.5 | -9.4 | 0.7 | -3.5 | -7.1 | x | x
Cc1c(NC(=O)C(C)N2C(=O)C3C4C=CC(C4)C3C2=O)c(=O)n(-c2ccccc2)n1C (centres undefined) | 7.7 | -19.5 | 1.5 | -5.6 | 70.8* | -5.7 | -47.5
COc1cc(/C=C(\C#N)c2[nH]nc(N)c2C#N)cc(OC)c1O | 8.0 | -17.9 | 4.2 | 4.2 | 77.9* | 65.6* | -47.9
COc1cc(-c2nnc(SCc3cc(=O)oc4cc(O)c(O)cc34)o2)cc(OC)c1OC | x | 1.8 | 4.8 | -3.3 | 76.5* | 26.0 | 1.4
OC(CN1C2=NCCCN2c2ccccc21)c1ccc(Cl)cc1 (centres undefined) | 8.8 | -13.8 | -0.9 | 4.0 | 80.2* | -2.7 | -53.6
Cc1ccc(CSCC(=O)N2CCN(c3ccc(F)cc3)CC2)cc1 | -8.6 | 1.6 | -1.0 | 3.0 | 108.7* | -8.0 | -56.7
O=C(Nc1cccnc1)c1cnn2cccnc12 | 12.3 | 1.2 | 2.8 | 7.2 | 76.2* | 62.5* | -51.7
Fc1ccc(C(CCCn2nnc(-c3cccnc3)n2)c2ccc(F)cc2)cc1 | -0.8 | 2.4 | 0.0 | -3.2 | 2.2 | x | x
CCOC(=O)c1oc2ccc(Br)cc2c1NC(=O)CN1CCN(C)CC1 | 7.4 | -13.2 | -1.6 | 4.0 | -9.5 | x | x
CCOC(=O)N1CCN(C(=O)Cn2ncc3ccccc32)CC1 | 0.1 | x | x | x | x | x | x
CCCCOC(=O)Cn1c(=N)n(CCN2CCOCC2)c2ccccc21 | 1.0 | 46.3 | -0.3 | -3.7 | -9.5 | x | x
COC(=O)c1ccccc1NC(=O)Cn1cnc2c(cnn2-c2ccccc2)c1=O | -9.6 | -14.2 | 0.1 | 2.8 | 2.2 | x | x
CN1C(=O)c2cccc3c(S(=O)(=O)Nc4ccccn4)ccc1c23 | 6.2 | -0.2 | 9.6 | 1.9 | -1.4 | x | x
CC[N+]1(C)CCC(=C2c3ccccc3CC(=O)c3sccc32)CC1 (centres undefined) | 3.7 | -10.5 | 0.2 | 7.5 | -8.7 | x | x
Cc1nc2c([nH]1)C1(CCN(Cc3ccccc3)CC1)C(C#N)=C(N)O2 | x | 0.7 | 2.5 | -1.9 | 70.1* | 71.9* | -55.5
COc1ccc(-c2cc(C3CCN(c4ccc(C(C)=O)cc4[N+](=O)[O-])CC3)[nH]n2)cc1 | x | -22.8 | 5.3 | 5.8 | -14.5 | x | x
O=C1OC2(c3ccc(O)cc3Oc3cc(O)ccc32)c2c1c(-c1ccccc1)c(-c1ccccc1)c(-c1ccccc1)c2-c1ccccc1 | 1.1 | x | x | x | x | x | x
CC(=O)[C@@H]1[C@@H]2C(=O)N(C3CCCCC3)C(=O)[C@@H]2C2c3ccccc3C=CN21 (some centres undefined) | 5.6 | -17.0 | 12.7 | 3.3 | -19.2 | x | x
Cc1ccc2nc(N/N=C/c3ccccc3C#N)nc(-c3ccccc3)c2c1 | x | 0.5 | 6.1 | -0.7 | -5.6 | x | x
CC1(c2ccccc2)NC(=O)N(CC(=O)Nc2ccc3c(c2)OCO3)C1=O (centres undefined) | x | -0.7 | 0.1 | 5.3 | 90.7* | -10.5 | -52.3
COCCCNC(=O)c1ccc(CS(=O)(=O)c2ccc(Br)cc2)o1 | -0.7 | -16.3 | -4.1 | 2.3 | 74.9* | -5.5 | -49.5
CCC(C)Sc1nnc(Cc2cc(=O)[nH]c(=O)[nH]2)n1-c1ccc(F)cc1 (centres undefined) | -0.3 | 15.9 | -0.5 | -6.7 | 72.0* | -8.4 | -49.2
O=C(Nc1nccs1)c1cccc(NC(=O)C2CC2)c1 | 9.4 | -6.5 | 6.2 | -3.0 | -12.8 | x | x

Source: PubChem (several laboratories)
